# Measured values from PubChem BioAssay (NCATS).
# Inconclusive results are not listed. Calls of active or inactive are those of the source. Calls come from the whole dose curve; as a rule, active = well fitted curve in the direction sought with a large enough effect; inconclusive = small, poorly fitted or top-dose-only effect, or another doubt; inactive = no such curve, though single readings can be large; an effect the other way counts as inactive or inconclusive.
# Assay: BET inhibitor-based combinations targeting novel dependencies in MECOM-rearranged (r) AML: HNT-34 cell line (AID 2202234); note: nearly all actives have a fitted effect of over 35% in size;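 for viability (% of control): plate controls were vehicle wells for no effect and cell-free wells for full effect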
# Settings: HNT-34 AML viability, CellTiter-Glo luminescence, 48 h; series mostly up to 46 µM; viability (% of control): at the top concentration
# In short: (§1)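 Using pin-tool transfer, drugs were added in 11 doses to cells (500/well), incubated 48 hr, and assessed with CellTiter-Glo. Z-AUC is a mean-centring transformation applied separately to each screened line.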
# Potency is the fitted concentration of half-maximal effect.
SMILES,Potency,viability (% of control)
CCCCC(=O)O[C@]1(C(=O)CO)[C@@H](C)C[C@H]2[C@@H]3CCC4=CC(=O)C=C[C@]4(C)[C@@]3(F)[C@@H](O)C[C@@]21C,14.8 µM (active),–
CCN(c1ccccc1)c1cc(NC)[n+](C)c(C)n1,–,109% (inactive)
CC(=O)Oc1cc2c(s1)CCN(C(C(=O)C1CC1)c1ccccc1F)C2 (stereo unspecified),–,81.5% (inactive)
CC(=O)O[C@]1(C(C)=O)CC[C@H]2[C@@H]3C=C(C)C4=CC(=O)CC[C@]4(C)[C@H]3CC[C@@]21C,18.6 µM (active),–
CCC(c1ccc(O)cc1)C(CC)c1ccc(O)cc1 (stereo unspecified),–,86.7% (inactive)
CCOc1ccccc1N=Nc1c(C)[nH]n(-c2nc(-c3ccccc3)cs2)c1=O,–,96.4% (inactive)
CC(=O)NC(CS)C(=O)O (stereo unspecified),–,96.2% (inactive)
Nc1[nH]c(=O)ncc1F,–,101% (inactive)
O=[N+]([O-])c1ccc(Nc2ccccc2-c2ccccc2)c2nonc12,23.5 µM (active),–
CCCCCCCN(CC)CCCC(O)c1ccc(NS(C)(=O)=O)cc1 (stereo unspecified),–,58% (inactive)
CCOc1cc(N)c(Cl)cc1C(=O)NCC1CN(Cc2ccc(F)cc2)CCO1 (stereo unspecified),–,91.8% (inactive)
COC(=O)C[C@](O)(CCCC(C)(C)O)C(=O)O[C@@H]1C(OC)=C[C@]23CCCN2CCc2cc4c(cc2[C@H]13)OCO4,0.0417 µM (active),–
Oc1ccc(C2=Cc3ccc(O)cc3OC2)cc1,1.18 µM (active),–
CC(NCCc1ccc(O)cc1)C(O)c1ccc(O)cc1 (stereo unspecified),–,99.5% (inactive)

# Assay: BET inhibitor-based combinations targeting novel dependencies in MECOM-rearranged (r) AML: UCSD-AML1 cell line (AID 2202235); note: nearly all actives have a fitted effect of over 40% in size;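 for viability (% of control): plate controls were DMSO vehicle wells for no effect and blank wells for full effect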
# Settings: UCSD-AML1 AML cells viability, CellTiter-Glo, 48 h; series mostly up to 46 µM; viability (% of control): at the top concentration
# In short: as §1
SMILES,viability (% of control),Potency
CCCCC(=O)O[C@]1(C(=O)CO)[C@@H](C)C[C@H]2[C@@H]3CCC4=CC(=O)C=C[C@]4(C)[C@@]3(F)[C@@H](O)C[C@@]21C,114% (inactive),–
COc1ccc(C(=O)CC(=O)c2ccc(C(C)(C)C)cc2)cc1,103% (inactive),–
CN1C(=O)C[C@H](C(=O)N[C@@H](Cc2cnc[nH]2)C(=O)N2CCC[C@@H]2C(N)=O)NC1=O,110% (inactive),–
COc1ccccc1C(=O)Nc1cc2c(cc1N1CCCCC1)n(C)c(=O)n2C,95.5% (inactive),–
COc1ccc(-c2coc3cc(O)cc(O)c3c2=O)cc1,88.7% (inactive),–
N[C@H](CSC(c1ccccc1)(c1ccccc1)c1ccccc1)C(=O)O,112% (inactive),–
Nc1nccc(-c2ccc3noc(-c4ccc(Cl)cc4)c3c2)n1,–,20.9 µM (active)
O=C(/C=C/N1C[C@H]2C[C@@H]1CN2c1ccccn1)c1ccccc1O,82.4% (inactive),–
CCN(c1ccccc1)c1cc(NC)[n+](C)c(C)n1,108% (inactive),–
CC(=O)Oc1cc2c(s1)CCN(C(C(=O)C1CC1)c1ccccc1F)C2 (stereo unspecified),104% (inactive),–
CC(=O)O[C@]1(C(C)=O)CC[C@H]2[C@@H]3C=C(C)C4=CC(=O)CC[C@]4(C)[C@H]3CC[C@@]21C,101% (inactive),–
CCC(c1ccc(O)cc1)C(CC)c1ccc(O)cc1 (stereo unspecified),94.5% (inactive),–
CNC(=O)[C@H](Cc1ccccc1)NC(=O)[C@H](CC(C)C)[C@H](CSc1cccs1)C(=O)NO,101% (inactive),–
O=C1c2ccccc2-[n+]2ccc3c([nH]c4ccccc43)c21,–,1.86 µM (active)
N=C(N)c1ccc2cc(OC(=O)c3ccc(N=C(N)N)cc3)ccc2c1,–,23.5 µM (active)
CCOc1ccccc1N=Nc1c(C)[nH]n(-c2nc(-c3ccccc3)cs2)c1=O,107% (inactive),–

SMILES,viability (% of control),Potency
CC(=O)NC(CS)C(=O)O (stereo unspecified),104% (inactive),–
Nc1[nH]c(=O)ncc1F,101% (inactive),–
O=[N+]([O-])c1ccc(Nc2ccccc2-c2ccccc2)c2nonc12,107% (inactive),–
CCOC(=O)c1c(C)n(C)c2ccc(O)cc12,99.8% (inactive),–
CCCCCCCN(CC)CCCC(O)c1ccc(NS(C)(=O)=O)cc1 (stereo unspecified),79.6% (inactive),–
CCN(CC)CCOc1ccc(Cc2ccccc2)cc1,98.2% (inactive),–
CCOc1cc(N)c(Cl)cc1C(=O)NCC1CN(Cc2ccc(F)cc2)CCO1 (stereo unspecified),108% (inactive),–
CCCCOCCOc1nc(-c2ccc(C(=O)O)c(F)c2)sc1C,99.5% (inactive),–
NC(=O)c1ccc(I)c([N+](=O)[O-])c1,109% (inactive),–
C[C@]12CC[C@@H]3c4ccc(O)cc4C[C@@H](CCCCCCCCCS(=O)CCCC(F)(F)C(F)(F)F)[C@H]3[C@H]1CC[C@H]2O (stereo partly specified),94.9% (inactive),–
COC(=O)C[C@](O)(CCCC(C)(C)O)C(=O)O[C@@H]1C(OC)=C[C@]23CCCN2CCc2cc4c(cc2[C@H]13)OCO4,–,0.0148 µM (active)
Oc1ccc(C2=Cc3ccc(O)cc3OC2)cc1,–,1.32 µM (active)
CC(NCCc1ccc(O)cc1)C(O)c1ccc(O)cc1 (stereo unspecified),108% (inactive),–
O=c1[nH]c(=O)n([C@H]2C[C@H](O)[C@@H](CO)O2)cc1I,–,20.9 µM (active)
CCCn1c(=O)c2[nH]c(C34CC5CC3C[C@@H](C5)C4)nc2n(CCC)c1=O,109% (inactive),–

# Assay: BET inhibitor-based combinations targeting novel dependencies in MECOM-rearranged (r) AML: AML-191 cell line (AID 2202236; note: nearly all actives have a fitted effect of over 35% in size;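 for viability (% of control): plate controls were vehicle wells for no effect and wells without cells for full effect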)
# Settings: AML-191 viability, CellTiter-Glo luminescence, 48 h; series mostly up to 46 µM; viability (% of control): at the top concentration
# In short: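 Viability of cells (500 per well) is scored by luminescent CellTiter-Glo at 48 hr post-dosing. Eleven-point titrations are normalized to DMSO and empty controls and reduced to AUC values.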
SMILES,Potency,viability (% of control)
CCCCC(=O)O[C@]1(C(=O)CO)[C@@H](C)C[C@H]2[C@@H]3CCC4=CC(=O)C=C[C@]4(C)[C@@]3(F)[C@@H](O)C[C@@]21C,0.0132 µM (active),–
COc1ccc(C(=O)CC(=O)c2ccc(C(C)(C)C)cc2)cc1,20.9 µM (active),–
CN1C(=O)C[C@H](C(=O)N[C@@H](Cc2cnc[nH]2)C(=O)N2CCC[C@@H]2C(N)=O)NC1=O,20.9 µM (active),–
COc1ccccc1C(=O)Nc1cc2c(cc1N1CCCCC1)n(C)c(=O)n2C,–,106% (inactive)
COc1ccc(-c2coc3cc(O)cc(O)c3c2=O)cc1,–,73.5% (inactive)
O=C(/C=C/N1C[C@H]2C[C@@H]1CN2c1ccccn1)c1ccccc1O,–,87.7% (inactive)
CCC(C)(C)C(=O)O[C@H]1C[C@@H](C)C=C2C=C[C@H](C)[C@H](CC[C@@H]3C[C@@H](O)CC(=O)O3)[C@H]21,–,86.8% (inactive)
CCN(c1ccccc1)c1cc(NC)[n+](C)c(C)n1,–,102% (inactive)
CC(=O)Oc1cc2c(s1)CCN(C(C(=O)C1CC1)c1ccccc1F)C2 (stereo unspecified),–,105% (inactive)
N=C(N)c1ccc2cc(OC(=O)c3ccc(N=C(N)N)cc3)ccc2c1,23.5 µM (active),–
CCOc1ccccc1N=Nc1c(C)[nH]n(-c2nc(-c3ccccc3)cs2)c1=O,–,99.7% (inactive)
Nc1[nH]c(=O)ncc1F,–,106% (inactive)
O=[N+]([O-])c1ccc(Nc2ccccc2-c2ccccc2)c2nonc12,20.9 µM (active),–
CCOC(=O)c1c(C)n(C)c2ccc(O)cc12,–,99.9% (inactive)
CCCCCCCN(CC)CCCC(O)c1ccc(NS(C)(=O)=O)cc1 (stereo unspecified),–,74.6% (inactive)
CCOc1cc(N)c(Cl)cc1C(=O)NCC1CN(Cc2ccc(F)cc2)CCO1 (stereo unspecified),–,103% (inactive)
CCCCOCCOc1nc(-c2ccc(C(=O)O)c(F)c2)sc1C,2.63 µM (active),–
COC(=O)C[C@](O)(CCCC(C)(C)O)C(=O)O[C@@H]1C(OC)=C[C@]23CCCN2CCc2cc4c(cc2[C@H]13)OCO4,0.059 µM (active),–
Oc1ccc(C2=Cc3ccc(O)cc3OC2)cc1,2.95 µM (active),–
CC(NCCc1ccc(O)cc1)C(O)c1ccc(O)cc1 (stereo unspecified),–,105% (inactive)
CCCn1c(=O)c2[nH]c(C34CC5CC3C[C@@H](C5)C4)nc2n(CCC)c1=O,16.6 µM (active),–
